Results from PubChem BioAssay (NCI).
Where “and” joins values, the source holds several entries; their conditions need not be identical. Identical values can stand only once. This is part of a sample that, as a whole, favours compounds with a hit. Of some 79,000 tested, about 15% had one in any assay. Some structures have more than one record in an assay (separate samples or runs), and their calls can disagree. Calls of active or inactive are those of the source. Cut-off read from the data, not from the text of the source: active = growth inhibition above about 70%; inactive = the rest.

How the values were obtained:
[1] = NCI Yeast Anticancer Drug Screen. Data for the rad50 strain (AID 155);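 note: 0% = growth of vehicle-only cultures of the same strain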; details: S. cerevisiae rad50 strain growth inhibition, stronger effect = higher value
In short: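 Readout: growth inhibition relative to vehicle-treated cultures. Compound exposure was carried out in a genetically defined yeast strain deficient in DNA damage repair.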

[2] = NCI Yeast Anticancer Drug Screen. Data for the mec2-1 strain (AID 157); details: S. cerevisiae mec2-1 strain, stronger effect = higher value
In short: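 Mutant yeast (mec2-1) grown with compound; growth inhibition relative to vehicle control reported.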

[3] = NCI Yeast Anticancer Drug Screen. Data for the sgs1 mgt1 strain (AID 161);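 note: 0% = growth of cultures given vehicle only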; details: S. cerevisiae sgs1 mgt1 strain, stronger effect = higher value
In short: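 Compounds are added to genetically altered yeast, and growth is compared with cultures given vehicle alone to give percent inhibition.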

[4] = NCI Yeast Anticancer Drug Screen. Data for the cln2 rad14 strain (AID 165);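 note: 0% = growth equal to vehicle treated cultures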; details: S. cerevisiae cln2 rad14 strain, stronger effect = higher value
In short: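 Readout is yeast growth inhibition versus vehicle-treated controls, using a strain with cln2 and rad14 alterations exposed to compound.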

[5] = NCI Yeast Anticancer Drug Screen. Data for the bub3 strain (AID 167); details: S. cerevisiae bub3 mutant strain, stronger effect = higher value
In short: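 Readout: yeast growth inhibition, expressed relative to vehicle-only wells. The test organism is a mutant strain from a panel with lesions in DNA repair or checkpoint genes.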

[6] = NCI Yeast Anticancer Drug Screen. Data for the mlh1 rad18 strain (AID 175); details: S. cerevisiae mlh1 rad18 strain growth inhibition, stronger effect = higher value
In short: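 Genetically defined yeast (DNA repair-deficient) exposed to compounds; growth inhibition determined relative to vehicle.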

[7] = at 5.0 µM (retest, dose inferred, filed as 0.5)
[8] = at 50.0 µM (retest, dose inferred, filed as 5.0)

Measured: growth inhibition

CN(C)c1ccc(/C=C/c2ccnc3ccccc23)c(Cl)c1
inactive: [1]; [7] -7% | [1]; [8] 10% | [1]; at 50.0 µM -1.1% and 16.1% | [2]; [7] -7% | [2]; [8] -4% | [2]; at 50.0 µM 11.4% and 3.15% | [3]; [7] -1% | [3]; [8] 35% | [3]; at 50.0 µM -0.1% and -2% | [4]; [7] -22% | [4]; [8] -29% | [4]; at 50.0 µM -32.5% and 35.4% | [5]; [7] -1% | [5]; [8] 43% | [5]; at 50.0 µM -1% and 23.1% | [6]; [7] -13% | [6]; [8] 28% | [6]; at 50.0 µM -5.45% and -11.5%

Cc1cc([N+](=O)[O-])c(C)c2c1[nH]c1ccc(O)cc12
active: [1]; [8] 93% | [1]; at 50.0 µM 87% | [2]; [8] 94% | [2]; at 50.0 µM 88.8% | [3]; [8] 94% | [3]; at 50.0 µM 88.2% | [4]; [8] 96% | [4]; at 50.0 µM 85.5% | [5]; [7] 78% | [5]; [8] 96% | [5]; at 50.0 µM 88.8% | [6]; [7] 73% | [6]; [8] 95% | [6]; at 50.0 µM 82.7%
inactive: [1]; [7] 52% | [2]; [7] 46% | [3]; [7] 23% | [4]; [7] 50%

OC1CN(Cc2ccccc2)C[C@@H]1O (stereo not given in full)
inactive: [1]; [7] 8% | [1]; at 50.0 µM 23% | [2]; [7] 11% | [2]; at 50.0 µM -7.9% | [3]; [7] 10% | [3]; at 50.0 µM -4.5% | [4]; [7] 17% | [4]; at 50.0 µM 59.6% | [5]; [7] 11% | [5]; at 50.0 µM -0.5% | [6]; [7] 25% | [6]; at 50.0 µM 36.8%
active: [1]; [8] 99% | [2]; [8] 99% | [3]; [8] 99% | [4]; [8] 93% | [5]; [8] 99% | [6]; [8] 99%

Nc1ccc(Cc2ccc(Br)cc2)cc1
inactive: [1]; [7] 28% | [2]; [7] 12% | [3]; [7] 1% | [4]; [7] 8% | [5]; [7] 30% | [6]; [7] 30%
active: [1]; [8] 98% | [1]; at 50.0 µM 99.2% | [2]; [8] 99% | [2]; at 50.0 µM 99.3% | [3]; [8] 99% | [3]; at 50.0 µM 99.3% | [4]; [8] 98% | [4]; at 50.0 µM 98.8% | [5]; [8] 98% | [5]; at 50.0 µM 98.8% | [6]; [8] 98% | [6]; at 50.0 µM 99.2%

CCOC(=O)Nc1c(C)cc(C)c(Br)c1C
inactive: [1]; [7] -3% | [1]; [8] -3% | [2]; [7] -12% | [2]; [8] 6% | [3]; [7] 1% | [3]; [8] 12% | [4]; [7] 0% | [4]; [8] -20% | [5]; [7] -5% | [5]; [8] -8% | [6]; [7] 9% | [6]; [8] 22%
active: [1]; at 50.0 µM 97.2% | [2]; at 50.0 µM 98.7% | [3]; at 50.0 µM 94.9% | [4]; at 50.0 µM 98.9% | [5]; at 50.0 µM 98.6% | [6]; at 50.0 µM 99.2%

NC(=O)NC(=O)C(Cc1ccc(Cl)cc1)c1ccccc1 (stereo not given)
inactive: [1]; [7] -1% | [1]; [8] 17% | [1]; at 50.0 µM -15% | [2]; [7] -6% | [2]; [8] 8% | [2]; at 50.0 µM -13.2% | [3]; [7] 1% | [3]; [8] 7% | [3]; at 50.0 µM -5.75% | [4]; [7] 4% | [4]; [8] 19% | [4]; at 50.0 µM -65.7% | [5]; [7] 6% | [5]; [8] 20% | [5]; at 50.0 µM -52.6% | [6]; [7] -13% | [6]; [8] 5% | [6]; at 50.0 µM 2.15%

CSc1ncnc2c1ncn2C1OC(CO)C(O)C1O (stereo not given)
inactive: [1]; [7] 2% | [1]; [8] 9% | [1]; at 50.0 µM 8.95% and 3.25% | [2]; [7] -10% | [2]; [8] -1% | [2]; at 50.0 µM 14.7% and 17.6% | [3]; [7] -5% | [3]; [8] 1% | [3]; at 50.0 µM 3.1% and -2.35% | [4]; [7] -1% | [4]; [8] -3% | [4]; at 50.0 µM 38.9% and -38.6% | [5]; [7] -3% | [5]; [8] -7% | [5]; at 50.0 µM 0.05% and 13.2% | [6]; [7] 14% | [6]; [8] 0% | [6]; at 50.0 µM -10.1% and 1.6%

CCSSc1ccccc1C(=O)NC(CC)CO (stereo not given)
inactive: [1]; [7] 1% | [1]; [8] 59% | [2]; [7] 15% | [2]; [8] 69% | [2]; at 50.0 µM 20.8% | [3]; [7] 20% | [4]; [7] 0% | [4]; [8] 12% | [4]; at 50.0 µM 19.4% | [5]; [7] -10% | [5]; [8] 62% | [5]; at 50.0 µM 65.5% | [6]; [7] 3% | [6]; at 50.0 µM 65.5%
active: [1]; at 50.0 µM 73.5% | [3]; [8] 71% | [3]; at 50.0 µM 94.3% | [6]; [8] 73%

CCN(CC)CCOc1ccc2c(C)c(-c3ccccc3)c(=O)oc2c1
inactive: [1]; [7] 0% | [1]; [8] 23% | [1]; at 50.0 µM 62% | [2]; [7] -3% | [2]; [8] 34% | [2]; at 50.0 µM 3% | [3]; [7] 10% | [3]; [8] 38% | [3]; at 50.0 µM 34.8% | [4]; [7] -5% | [4]; [8] 18% | [4]; at 50.0 µM -44.8% | [5]; [7] -4% | [5]; [8] 27% | [5]; at 50.0 µM 60.8% | [6]; [7] 2% | [6]; [8] 30% | [6]; at 50.0 µM 21.1%

c1ccc2c(c1)CC1=C(O2)c2ccccc2OC1
inactive: [1]; [7] -2% | [1]; [8] 48% | [1]; at 50.0 µM 37.5% | [2]; [7] 2% | [2]; at 50.0 µM 39.5% | [3]; [7] 5% | [3]; at 50.0 µM 42.7% | [4]; [7] -3% | [4]; [8] 22% | [4]; at 50.0 µM 46.1% | [5]; [7] 4% | [5]; at 50.0 µM 53% | [6]; [7] 6%
active: [2]; [8] 78% | [3]; [8] 76% | [5]; [8] 80% | [6]; [8] 89% | [6]; at 50.0 µM 92.1%

NC(C/[N+]([O-])=N/O)C(=O)O (stereo not given)
inactive: [1]; [7] 18% | [1]; [8] 21% | [1]; at 50.0 µM 40.7% and 47.2% and 57.1% | [2]; [7] 10% | [2]; [8] 13% | [2]; at 50.0 µM 11.1% and 22.1% and 33.5% | [3]; [7] 46% | [3]; [8] 51% | [3]; at 50.0 µM 36.2% and 39.5% and 48.1% | [4]; [7] 37% | [4]; [8] -28% | [4]; at 50.0 µM 5.75% and 1.45% and 18.8% | [5]; [7] 46% | [5]; [8] 4% | [5]; at 50.0 µM -0.3% and 17.1% and 21.9% | [6]; [7] 25% | [6]; [8] 38% | [6]; at 50.0 µM 31.9% and 35.6% and 46.6%

OC1(C2C=CC=C2)c2ccccc2C=Cc2ccccc21
active: [1]; at 50.0 µM 91% | [3]; at 50.0 µM 78.6% | [4]; [8] 70% | [6]; at 50.0 µM 89.6%
inactive: [1]; [7] 4% | [1]; [8] 51% | [2]; [7] 13% | [2]; [8] 48% | [2]; at 50.0 µM 10.7% | [3]; [7] 4% | [3]; [8] 54% | [4]; [7] -36% | [4]; at 50.0 µM 48.4% | [5]; [7] -14% | [5]; [8] -85% | [5]; at 50.0 µM 69.5% | [6]; [7] 9% | [6]; [8] 37%

O=C(Nc1ccc(Cl)cc1)c1ccccc1O
92.6% (active) and 4.9% (inactive): [1]; at 50.0 µM
inactive: [1]; [7] 2% | [1]; [8] 8% | [2]; [7] 2% | [2]; [8] 11% | [3]; [7] 1% | [3]; [8] 33% | [4]; [7] 3% | [4]; [8] 6% | [5]; [7] 8% | [5]; [8] 13% | [6]; [7] 4% | [6]; [8] 9%
89% (active) and -5.25% (inactive): [3]; at 50.0 µM
90.8% (active) and 3.8% (inactive): [5]; at 50.0 µM
97.2% (active) and -0.55% (inactive): [6]; at 50.0 µM
94.7% (active) and -13.8% (inactive): [2]; at 50.0 µM
85.2% (active) and -12.8% (inactive): [4]; at 50.0 µM

Nc1ccc([N+](=O)[O-])c(S(=O)(=O)O)c1
inactive: [1]; [7] -160% | [1]; [8] -143% | [1]; at 50.0 µM 60.8% and -0.9% | [2]; [7] -46% | [2]; [8] -47% | [2]; at 50.0 µM 28.6% and -3.55% | [3]; [7] -60% | [3]; [8] -54% | [3]; at 50.0 µM 46% and 3.45% | [4]; [7] -56% | [4]; [8] -53% | [4]; at 50.0 µM 40.2% and -6.5% | [5]; [7] -71% | [5]; [8] -57% | [6]; [7] -139% | [6]; [8] -104% | [6]; at 50.0 µM 64.6% and 6.45%
78.8% (active) and -31.6% (inactive): [5]; at 50.0 µM

CO[C@H](C(=O)[C@@H](O)[C@@H](C)O)[C@@H]1Cc2cc3cc(OC4CC(OC5CC(O)C(O)C(C)O5)C(O)C(C)O4)c(C)c(O)c3c(O)c2C(=O)[C@H]1OC1CC(OC2CC(OC3CC(C)(O)C(O)C(C)O3)C(O)C(C)O2)C(O)C(C)O1 (stereo not given in full)
active: [1]; [8] 77%
72.1% (active) and 5.15% (inactive): [1]; at 50.0 µM
93.2% (active) and 11.2% (inactive): [4]; at 50.0 µM
inactive: [1]; [7] 12% | [2]; [7] 7% | [2]; [8] 39% | [2]; at 50.0 µM 33% and -0.5% | [3]; [7] 6% | [3]; [8] 37% | [3]; at 50.0 µM 62.4% and 17.8% | [4]; [7] 21% | [4]; [8] 47% | [5]; [7] -2% | [5]; [8] 43% | [5]; at 50.0 µM 44.5% and 24.1% | [6]; [7] 4% | [6]; [8] 33% | [6]; at 50.0 µM 41.5% and 14.4%
